Experimental data as given in ChEMBL document CHEMBL1961873, “Compounds: GSK PKIS; Assays: Nanosyn kinase panel” (2012).
Several values for one entry are separate records, joined by “and”; a condition that tells them apart may be missing. Identical values can stand only once.

These molecules were tested against T1, Serine/threonine-protein kinase 3 (Homo sapiens) (UniProt Q13188). Conditions: at 1 µM.
T1 sequence (whole entry): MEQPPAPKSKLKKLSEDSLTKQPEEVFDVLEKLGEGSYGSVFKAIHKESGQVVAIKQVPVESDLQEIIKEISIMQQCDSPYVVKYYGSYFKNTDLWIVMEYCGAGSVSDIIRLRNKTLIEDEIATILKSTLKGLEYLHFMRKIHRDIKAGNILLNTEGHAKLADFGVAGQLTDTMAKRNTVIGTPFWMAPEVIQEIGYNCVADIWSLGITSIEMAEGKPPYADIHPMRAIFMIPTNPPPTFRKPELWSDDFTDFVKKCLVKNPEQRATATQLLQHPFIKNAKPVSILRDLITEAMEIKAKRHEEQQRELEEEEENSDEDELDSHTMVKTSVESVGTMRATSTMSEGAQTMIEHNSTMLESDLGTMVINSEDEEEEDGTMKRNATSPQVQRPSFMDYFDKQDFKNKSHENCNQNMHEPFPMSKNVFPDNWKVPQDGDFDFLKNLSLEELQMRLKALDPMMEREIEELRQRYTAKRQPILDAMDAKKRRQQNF

Question: With `NS(=O)(=O)c1ccc(N/N=C2\C(=O)Nc3ccc(C(=O)NCc4ccncc4)cc32)cc1` as the molecule, how does the inhibition read?
Answer: Its inhibition is 72%.

Question: How did the inhibition turn out when `CCCNc1cccc(-n2ncc3c(N/N=C/c4ccncc4)ncnc32)c1` was run?
Answer: Its inhibition is 9.89%.

Question: How did the inhibition turn out when `c1cnn2ncc(-c3ccnc(NCCCN4CCOCC4)n3)c2c1` was run?
Answer: The inhibition was 2.29%.

Question: With `O=C(Nc1n[nH]c2nnc(-c3cccnc3)cc12)C1CC1` as the molecule, how does the inhibition read?
Answer: The inhibition was -0.37%.

Question: Which inhibition does the source give for `COC(=O)Nc1nc2cc(Oc3ccc(NC(=O)Nc4ccccc4)cc3)ccc2[nH]1` here?
Answer: Its inhibition is 6.48%.

Question: With `Fc1ccc(Nc2nccc(-c3c(-c4ccc(C(F)(F)F)cc4)nn4ncccc34)n2)cc1F` as the molecule, how does the inhibition read?
Answer: Its inhibition is 5.09%.

Question: Which inhibition does the source give for `CCS(=O)(=O)c1ccc(OC)c(Nc2ncc(-c3cccc(F)c3)o2)c1` here?
Answer: Its inhibition is 8.4%.

Question: How did the inhibition turn out when `CN1CCC(C(=O)Nc2n[nH]c3nc(-c4ccc(O)cc4)c(Br)cc23)CC1` was run?
Answer: Its inhibition is 13.2% and 3.69%.

Question: Which inhibition does the source give for `CC1=C(C(=O)Nc2ccc3[nH]nc(C)c3c2)C(c2ccc(C(F)(F)F)cc2)CC(=O)N1` (configuration not stated) here?
Answer: Its inhibition is 5.46%.

Question: With `COc1cccc(-n2ncc3c(N/N=C/c4ccc(C(=O)NCCN(C)C)cc4)ncnc32)c1` as the molecule, how does the inhibition read?
Answer: The inhibition was 6.3%.

Question: How did the inhibition turn out when `N#Cc1ccc2c(-c3ccnc(NC4CC4)n3)c(-c3ccc(F)cc3)nn2c1` was run?
Answer: The inhibition was 1.55%.

Question: How did the inhibition turn out when `COc1ccc(Nc2ncc(-c3ccccc3)o2)cc1OC` was run?
Answer: The inhibition was 2.73%.

Question: How did the inhibition turn out when `Nc1nccc(-c2c(-c3ccc(F)cc3)ncn2C2CCNCC2)n1` was run?
Answer: Its inhibition is 1.14% and 0.77%.

Question: For `Cc1cc(O)cc(C)c1/C=C/c1cncc(C(N)=O)c1`, which inhibition is on record?
Answer: Its inhibition is 4.31%.

Question: Which inhibition does the source give for `N#Cc1cccc(Nc2ncc(-c3ccccc3)o2)c1` here?
Answer: The inhibition was 5.23%.

Question: Which inhibition does the source give for `CC1=C(C(=O)Nc2ccc3[nH]ncc3c2)C(c2ccc(F)cc2)N=C(c2ccc(C(F)(F)F)nc2)N1` (configuration not stated) here?
Answer: Its inhibition is 0.56%.

Question: Which inhibition does the source give for `COc1cc2c(cc1Nc1nc(Nc3cccc(F)c3C(N)=O)c3cc[nH]c3n1)N(C(=O)CN1CCN(C(C)C)CC1)CC2` here?
Answer: The inhibition was 2.65%.

Question: `COc1cc(N2CCN(C(C)C)CC2)ccc1Nc1nc(Nc2cccc(F)c2C(=O)O)c2cc[nH]c2n1` was tested. Which inhibition did it give?
Answer: Its inhibition is 9.11%.

Question: For `Cn1c(-c2nonc2N)nc2cnccc21`, which inhibition is on record?
Answer: Its inhibition is 5.05%.

Question: `Fc1cccc(COc2ccc(Nc3ncncc3C#Cc3ccccc3)cc2Cl)c1` was tested. Which inhibition did it give?
Answer: Its inhibition is 8.97%.

Question: For `CN(c1ccc(NC(=O)NCCN2CCOCC2)cc1)c1ccnc(Nc2ccc(CS(C)(=O)=O)cc2)n1`, which inhibition is on record?
Answer: The inhibition was 13.6%.

Question: `COc1cc(Nc2ncc(-c3ccccc3)o2)cc(OC)c1` was tested. Which inhibition did it give?
Answer: The inhibition was 6.9%.

Question: For `COC(=O)Nc1nc2ccc(Oc3ccc(NC(=O)Nc4cc(C(F)(F)F)ccc4F)cc3)cc2s1`, which inhibition is on record?
Answer: Its inhibition is -0.3%.

Question: `c1ccc(-c2n[nH]cc2-c2ccnc(-c3ccc(OCCn4ccnc4)cc3)c2)nc1` was tested. Which inhibition did it give?
Answer: Its inhibition is 3.49%.

Question: How did the inhibition turn out when `OCCCNc1nccc(-c2c(-c3ccc(F)cc3)nn3cc(C(F)(F)F)ccc23)n1` was run?
Answer: The inhibition was 2.96%.

Question: Which inhibition does the source give for `O=C(O[C@H]1CN[C@H](C#Cc2cc3ncnc(Nc4ccc5c(ccn5Cc5cc(F)ccc5F)c4)c3s2)C1)N1CCOCC1` here?
Answer: Its inhibition is 1.92%.

Question: With `NC(=O)c1ccc2c(-c3ccnc(NCCCO)n3)c(-c3ccc(F)cc3)nn2c1` as the molecule, how does the inhibition read?
Answer: Its inhibition is 4.67%.

Question: For `FC(F)(F)CNc1nccc(-c2cnn3ncccc23)n1`, which inhibition is on record?
Answer: The inhibition was 6.67%.

Question: For `CS(=O)(=O)Nc1ccc(-c2cc(-c3ccccc3)cc(C(N)=O)c2N)cc1`, which inhibition is on record?
Answer: The inhibition was -0.76%.

Question: `CS(=O)(=O)CCNCc1ccc(-c2ccc3ncnc(Nc4ccc(OCc5cccc(C(F)(F)F)c5)cc4)c3c2)o1` was tested. Which inhibition did it give?
Answer: Its inhibition is 5.04%.

Question: How did the inhibition turn out when `COc1cccc(Nc2nccc(-c3cnn4ncccc34)n2)c1` was run?
Answer: The inhibition was 24.6%.

What follows are molecules tested against Serine/threonine-protein kinase 26 (Homo sapiens) (UniProt Q9P289). Conditions: at 0.1 µM.
Sequence of Serine/threonine-protein kinase 26 (Homo sapiens) (Q9P289 2-416 limits assumed): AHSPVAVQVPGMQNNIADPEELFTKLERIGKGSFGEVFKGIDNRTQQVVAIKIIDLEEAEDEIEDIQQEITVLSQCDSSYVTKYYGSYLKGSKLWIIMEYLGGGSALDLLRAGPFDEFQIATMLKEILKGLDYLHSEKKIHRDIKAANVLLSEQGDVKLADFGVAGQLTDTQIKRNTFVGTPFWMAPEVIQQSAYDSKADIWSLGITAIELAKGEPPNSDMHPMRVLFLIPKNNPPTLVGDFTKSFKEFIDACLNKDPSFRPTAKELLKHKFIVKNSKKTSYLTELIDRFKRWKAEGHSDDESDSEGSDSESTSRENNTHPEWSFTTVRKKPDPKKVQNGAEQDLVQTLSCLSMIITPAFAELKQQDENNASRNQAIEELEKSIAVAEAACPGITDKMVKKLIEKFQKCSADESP

Question: `NS(=O)(=O)c1ccc(N/N=C2\C(=O)Nc3ccc(C(=O)NCc4ccncc4)cc32)cc1` was tested. Which inhibition did it give?
Answer: The inhibition was 0.05%.

Question: How did the inhibition turn out when `CCCNc1cccc(-n2ncc3c(N/N=C/c4ccncc4)ncnc32)c1` was run?
Answer: Its inhibition is 1.77%.

Question: For `c1cnn2ncc(-c3ccnc(NCCCN4CCOCC4)n3)c2c1`, which inhibition is on record?
Answer: Its inhibition is -1.84%.

Question: Which inhibition does the source give for `O=C(Nc1n[nH]c2nnc(-c3cccnc3)cc12)C1CC1` here?
Answer: The inhibition was 0.94%.

Question: For `COC(=O)Nc1nc2cc(Oc3ccc(NC(=O)Nc4ccccc4)cc3)ccc2[nH]1`, which inhibition is on record?
Answer: Its inhibition is -0.23%.

Question: `Fc1ccc(Nc2nccc(-c3c(-c4ccc(C(F)(F)F)cc4)nn4ncccc34)n2)cc1F` was tested. Which inhibition did it give?
Answer: Its inhibition is -0.69%.

Question: Which inhibition does the source give for `CCS(=O)(=O)c1ccc(OC)c(Nc2ncc(-c3cccc(F)c3)o2)c1` here?
Answer: The inhibition was -0.55%.

Question: Which inhibition does the source give for `CN1CCC(C(=O)Nc2n[nH]c3nc(-c4ccc(O)cc4)c(Br)cc23)CC1` here?
Answer: Its inhibition is 1.4% and 1.72%.

Question: With `CC1=C(C(=O)Nc2ccc3[nH]nc(C)c3c2)C(c2ccc(C(F)(F)F)cc2)CC(=O)N1` (configuration not stated) as the molecule, how does the inhibition read?
Answer: The inhibition was -1.47%.

Question: For `COc1cccc(-n2ncc3c(N/N=C/c4ccc(C(=O)NCCN(C)C)cc4)ncnc32)c1`, which inhibition is on record?
Answer: The inhibition was -1.8%.

Question: How did the inhibition turn out when `N#Cc1ccc2c(-c3ccnc(NC4CC4)n3)c(-c3ccc(F)cc3)nn2c1` was run?
Answer: The inhibition was -1.26%.

Question: Which inhibition does the source give for `COc1ccc(Nc2ncc(-c3ccccc3)o2)cc1OC` here?
Answer: Its inhibition is -0.79%.

Question: How did the inhibition turn out when `Nc1nccc(-c2c(-c3ccc(F)cc3)ncn2C2CCNCC2)n1` was run?
Answer: The inhibition was 0.83% and -0.54%.

Question: Which inhibition does the source give for `Cc1cc(O)cc(C)c1/C=C/c1cncc(C(N)=O)c1` here?
Answer: The inhibition was -0.63%.

Question: Which inhibition does the source give for `N#Cc1cccc(Nc2ncc(-c3ccccc3)o2)c1` here?
Answer: Its inhibition is -0.1%.

Question: With `CC1=C(C(=O)Nc2ccc3[nH]ncc3c2)C(c2ccc(F)cc2)N=C(c2ccc(C(F)(F)F)nc2)N1` (configuration not stated) as the molecule, how does the inhibition read?
Answer: Its inhibition is -0.24%.

Question: With `COc1cc2c(cc1Nc1nc(Nc3cccc(F)c3C(N)=O)c3cc[nH]c3n1)N(C(=O)CN1CCN(C(C)C)CC1)CC2` as the molecule, how does the inhibition read?
Answer: The inhibition was 1.63%.

Question: For `COc1cc(N2CCN(C(C)C)CC2)ccc1Nc1nc(Nc2cccc(F)c2C(=O)O)c2cc[nH]c2n1`, which inhibition is on record?
Answer: Its inhibition is -0.64%.

Question: Which inhibition does the source give for `Cn1c(-c2nonc2N)nc2cnccc21` here?
Answer: The inhibition was -0.57%.

Question: `Fc1cccc(COc2ccc(Nc3ncncc3C#Cc3ccccc3)cc2Cl)c1` was tested. Which inhibition did it give?
Answer: Its inhibition is -0.45%.

Question: Which inhibition does the source give for `CN(c1ccc(NC(=O)NCCN2CCOCC2)cc1)c1ccnc(Nc2ccc(CS(C)(=O)=O)cc2)n1` here?
Answer: The inhibition was -1.2%.

Question: How did the inhibition turn out when `COc1cc(Nc2ncc(-c3ccccc3)o2)cc(OC)c1` was run?
Answer: The inhibition was -1.04%.

Question: With `COC(=O)Nc1nc2ccc(Oc3ccc(NC(=O)Nc4cc(C(F)(F)F)ccc4F)cc3)cc2s1` as the molecule, how does the inhibition read?
Answer: Its inhibition is 0.45%.

Question: How did the inhibition turn out when `c1ccc(-c2n[nH]cc2-c2ccnc(-c3ccc(OCCn4ccnc4)cc3)c2)nc1` was run?
Answer: Its inhibition is -1.3%.

Question: With `OCCCNc1nccc(-c2c(-c3ccc(F)cc3)nn3cc(C(F)(F)F)ccc23)n1` as the molecule, how does the inhibition read?
Answer: Its inhibition is 0.48%.

Question: With `O=C(O[C@H]1CN[C@H](C#Cc2cc3ncnc(Nc4ccc5c(ccn5Cc5cc(F)ccc5F)c4)c3s2)C1)N1CCOCC1` as the molecule, how does the inhibition read?
Answer: Its inhibition is -1.74%.

Question: How did the inhibition turn out when `NC(=O)c1ccc2c(-c3ccnc(NCCCO)n3)c(-c3ccc(F)cc3)nn2c1` was run?
Answer: Its inhibition is -2.37%.

Question: With `FC(F)(F)CNc1nccc(-c2cnn3ncccc23)n1` as the molecule, how does the inhibition read?
Answer: The inhibition was -0.96%.

Question: `CS(=O)(=O)Nc1ccc(-c2cc(-c3ccccc3)cc(C(N)=O)c2N)cc1` was tested. Which inhibition did it give?
Answer: The inhibition was -1.2%.

Question: Which inhibition does the source give for `CS(=O)(=O)CCNCc1ccc(-c2ccc3ncnc(Nc4ccc(OCc5cccc(C(F)(F)F)c5)cc4)c3c2)o1` here?
Answer: The inhibition was -1.93%.

Question: With `COc1cccc(Nc2nccc(-c3cnn4ncccc34)n2)c1` as the molecule, how does the inhibition read?
Answer: The inhibition was 1.55%.
